HTT cytoprotect: qHTS Multiplex Assay to Identify Dual Action Probes in a Cell Model of Huntington: Cytoprotection (ATP). PC12 HTT-Q103 induced, cytoprotection, ATP luminescence, 40 h. Potency, µM (titrated, usually from 56.4 µM), inactives show cytoprotection (ATP increase), usual class: activators. 230,000 tested, 0.14% active; note: potency is the fitted concentration of half-maximal effect; % of control where 0% means no effect; nearly all actives have a fitted effect of over 45% in size
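Stable PC12 Q103-GFP cells in serum-supplemented, phenol red-free DMEM; induction by tebufenozide at 100 nM final; compound dose series; cell viability quantified luminescently from ATP.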
TRb SRC2 PPI: qHTS for Inhibitors of the Interaction of Thyroid Hormone Receptor and Steroid Receptor Coregulator 2; AID 1469, 2008; 280,000 tested, 0.065% active; Potency, µM (highest dose often 106 µM), for the others: at the highest dose activity change, negative = inhibition, most hits filed as inhibitors; TRbeta-SRC2 peptide binding, fluorescence polarization; receptor liganded with 1 µM T3;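 note: potency is the fitted concentration of half-maximal effect; plate controls were bound peptide for no effect and peptide without receptor for full effect; nearly all actives have a fitted effect of over 50% in size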
Target sequence (P10828 whole entry, looked up): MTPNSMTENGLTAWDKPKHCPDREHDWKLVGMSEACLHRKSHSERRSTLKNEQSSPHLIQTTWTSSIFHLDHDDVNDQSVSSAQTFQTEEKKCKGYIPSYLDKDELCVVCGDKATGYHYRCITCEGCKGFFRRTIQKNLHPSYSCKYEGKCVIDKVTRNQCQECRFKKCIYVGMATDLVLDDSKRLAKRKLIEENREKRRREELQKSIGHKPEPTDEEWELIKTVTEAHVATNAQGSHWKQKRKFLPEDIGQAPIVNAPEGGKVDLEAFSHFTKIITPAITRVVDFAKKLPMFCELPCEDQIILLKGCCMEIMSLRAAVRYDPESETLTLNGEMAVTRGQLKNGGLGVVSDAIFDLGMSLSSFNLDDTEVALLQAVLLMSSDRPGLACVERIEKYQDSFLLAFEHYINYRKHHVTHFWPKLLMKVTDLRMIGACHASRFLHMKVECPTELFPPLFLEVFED
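TRb LBD 0.6 uM + Texas Red SRC2 peptide 20 nM, 1 uM T3, Tris buffer w/ 5% DMSO; compound pinned, 5 h RT; FP read ex 555/em 632; normalized to unbound and bound controls.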
FBPA coupling cs: qHTS Assay for Inhibitors of Fructose-1,6-bisphosphate Aldolase from Giardia Lamblia: Coupling assay counterscreen; coupling enzyme system counterscreen, AmpLite Red fluorescence; activity change, negative = inhibition, % at 58.2 µM, hits read low; 290,000 tested, 0.67% active; in the data active = activity change below about -30%; note: % is set by controls: 0 for no effect and ±100 for the full control effect
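Compounds tested against the coupling enzymes alone at 57.5 uM final; readout was AmpLite Red fluorescence (525/598 nm) after 20 min at RT.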
JMJD2E inh: qHTS Assay for Inhibitors of Human Jumonji Domain Containing 2E (JMJD2E). Lysine-specific demethylase 4E (Homo sapiens), B2RXH2. JMJD2E catalytic domain, FDH-coupled NADH fluorescence (FDH is formaldehyde dehydrogenase). Potency, µM (titrated, usually from 57.1 µM), inactives show top-dose activity change, negative = inhibition, most hits filed as inhibitors. 230,000 tested, 1.6% active; active = well fitted inhibition curve with a large enough effect, not every such curve was filed as active; inconclusive = small, poorly fitted or top-dose-only effect, or another doubt; inactive = no such curve, though single readings can be large or run the other way;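 note: potency is the fitted concentration of half-maximal effect; 0% = wells with enzyme and -100% = buffer wells without enzyme; nearly all actives have a fitted effect of over 50% in size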
Target sequence (B2RXH2 1-337 limits assumed): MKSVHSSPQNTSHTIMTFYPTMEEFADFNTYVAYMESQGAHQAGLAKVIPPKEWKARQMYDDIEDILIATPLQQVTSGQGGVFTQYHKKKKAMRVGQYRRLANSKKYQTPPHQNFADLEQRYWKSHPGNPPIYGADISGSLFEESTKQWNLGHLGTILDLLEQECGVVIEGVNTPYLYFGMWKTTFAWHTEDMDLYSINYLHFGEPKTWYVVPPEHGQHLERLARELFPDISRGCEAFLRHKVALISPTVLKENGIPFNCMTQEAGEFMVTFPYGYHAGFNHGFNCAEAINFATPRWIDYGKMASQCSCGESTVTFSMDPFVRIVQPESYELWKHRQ
HTT aggregate: qHTS Multiplex Assay to Identify Dual Action Probes in a Cell Model of Huntington: Aggregate Formation (GFP); PC12 HttQ103-GFP aggregates, Acumen cytometry, 40 h; Potency, µM (doses to about 46.1 µM), for inactives: at the top dose activity change, negative = inhibition, hits mostly inhibitors; 220,000 tested, 1.1% active; AID 1688, 2009; note: potency is the fitted concentration of half-maximal effect; % is set by controls: 0 for no effect and ±100 for the full control effect; nearly all actives have a fitted effect of over 60% in size
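Multiplexed with ATP-based cell death, this channel scores GFP aggregates in PC12 cells expressing inducible HTTex1-Q103-GFP. Induction used 100 nM tebufenozide; compounds were tested in concentration series.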
TexasRed fluor: Total Fluorescence Counterscreen for Inhibitors of the Interaction of Thyroid Hormone Receptor and Steroid Receptor Coregulator 2 | AID 1479, 2009 | Potency, µM (top dose mostly 106 µM), without a hit: at the top dose fluorescence change, negative = quenching | 280,000 tested, 0.29% active | TRb/SRC2 Texas Red total fluorescence interference; active = well fitted curve in either direction with a large enough effect; inconclusive = small, poorly fitted or top-dose-only effect; note: potency is the fitted concentration of half-maximal effect; % is set by controls: 0 for no effect and ±100 for the full control effect
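Flags fluorescent or light-absorbing compounds by total fluorescence, S + 2P, at 555 nm excitation and 632 nm emission. Mixture: 20 nM Texas Red SRC2 peptide, 0.6 uM human TRb LBD, 1 uM T3, 5% DMSO; compound exposure 5 h at ambient temperature.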
An asterisk follows results filed as active; ? = inconclusive; / = no result given; [ ] = another dose, or the depositor's remark. Shown are actives, neighbours in structure and some others; about 2% of the full set was active somewhere. Unless noted, calls come from the whole dose curve; as a rule, active = well fitted curve in the direction sought with a large enough effect; inconclusive = small, poorly fitted or top-dose-only effect, or another doubt; inactive = no such curve, though single readings can be large; an effect the other way counts as inactive or inconclusive.

SMILES | HTT cytoprotect | TRb SRC2 PPI | FBPA coupling cs | JMJD2E inh | HTT aggregate | TexasRed fluor
O=C1S/C(=C\c2ccc(N3CCOCC3)o2)C(=O)N1c1ccccc1 | -16.7% | -2.5% | -43.3* | ? | 15.8µM* | 3.4%
CCCc1[nH]nc2c1C(c1ccccc1OC)C(C#N)=C(N)O2 (centres undefined) | 0.3%[10 µM] | 1.2% | -1.7 | -1.8% | 5.0% | 0.9%
CCc1noc(-c2ccc(N(C)Cc3ccc(OC)cc3)c([N+](=O)[O-])c2)n1 | / | -12.4% | / | / | / | 6.5%
N=C1CCC(=N)c2c1c(O)c1ccccc1c2O | 8.6%[10 µM] | 31.6µM* | -31.8* | ? | -24.2%[9.22 µM] | 44.7µM*[fluorescent]
O=C(Nc1nc(-c2ccccn2)cs1)c1ccco1 | -120.1% | -4.6% | -9.0 | ? | ? | -10.3%
CC(=O)c1c(C)oc2ccc(N(C(C)=O)S(=O)(=O)c3ccc(Cl)c([N+](=O)[O-])c3)cc12 | -105.5% | -20.6% | 2.7 | -1.2% | 11.2µM* | -0.1%
Cc1ccccc1-c1cc(C(=O)Nc2sc(C(=O)OC(C)C)c(C)c2C#N)c2ccccc2n1 | -37.7% | 9.0% | 11.2 | ? | 4.47µM* | -0.3%
O=C(NC(=S)Nc1cccc2[nH]ncc12)c1ccccc1 | -9.2% | -2.7% | -1.9 | -1.2% | 10µM* | -4.2%
O=C1CC[C@@H](C(=O)N[C@@H](Cc2cnc[nH]2)C(=O)N[C@@H](Cc2c[nH]c3ccccc23)C(=O)N[C@@H](CO)C(=O)N[C@@H](Cc2ccc(O)cc2)C(=O)O)N1 | / | -0.6% | 0.0 | / | / | -1.2%
Cc1noc(C(=O)Nc2c(C)n(C)n(-c3ccccc3)c2=O)c1Cl | 8.7% | 0.8% | -1.5 | -0.3% | -15.3% | -1.9%
O=C(CCl)Nc1cccn2ncnc12 | -73.1% | -15.2% | -0.4 | ? | 20µM* | 0.8%
COc1ccc(NC(=O)c2cnc(C)cn2)c2ncccc12 | -52.7%[10 µM] | -3.8% | 1.1 | 5.4% | 1.78µM* | 0.2%
Cc1ccc2[nH]cc(C(c3ccccc3)c3cccs3)c2c1 (centres undefined) | / | -11.5% | / | / | / | -2.5%
CCCC[n+]1ccn(C2=C([O-])c3ccccc3C(=O)/C2=N\S(=O)(=O)c2ccc(Br)cc2)c1 | / | 4.5% | -58.8* | -3.6% | ? | -2.7%
CC(=O)c1c(O)c(C)c(O)c2c1OC1=CC(=O)[C@H](C(C)=O)C(=O)[C@]12C | -2.7% | / | / | / | / | /
O=C(/C=C/c1ccco1)Nc1ccc(Cl)c(-c2nc3cc(Cl)ccc3o2)c1 | / | 2.3% | / | / | / | -0.3%
COC(=O)c1ccncc1N | 12.2% | -3.7% | 3.5 | ? | 25.7% | -1.8%
COc1ccc(-c2nnc(NC(=O)c3ccc(S(=O)(=O)N4COCC4(C)C)cc3)o2)cc1 | -59.2% | -2.9% | 0.7 | ? | 31.6µM* | 2.5%
CCOC(=O)/C(C#N)=C\c1ccc(OC)c(OC)c1 | 4.3% | -7.7% | 1.7 | -9.4% | ? | -0.3%
CCOC(=O)c1ccc(-n2c(C)ccc2C)cc1 | 4.9%[0.074 µM] | 0.3% | 3.3 | -17.1% | ? | -1.0%
Cc1cc(N)ccc1N1CCCC1 | -16.6% | 39.8µM* | -23.0 | -28.4% | -16.0% | 44.7µM*[fluorescent]
COc1cc2c(cc1OC)C(c1ccc(-c3cc(Cl)ccc3Cl)o1)=NCC2 | -52.0%[10 µM] | -1.7% | -8.8 | ? | 4.7% | -0.7%
Fc1ccccc1COc1cccc(/C=N/n2cnnc2)c1 | -14.5% | -2.0% | -0.8 | ? | ? | -5.0%
O=C(CNC(c1ccccc1)c1ccccc1)Nc1c(F)cccc1F | 1.26µM* | 1.7%[53 µM] | 2.3 | 12.1% | -9.6% | -0.7%[53 µM]
CCOC(=O)c1ccccc1NC(=O)NC(C)c1c(-n2cccc2)sc(C)c1C (centres undefined) | / | -14.3% | / | / | / | 22.4µM*[quencher]
SMILES | HTT cytoprotect | TRb SRC2 PPI | FBPA coupling cs | JMJD2E inh | HTT aggregate | TexasRed fluor
COc1cccc(/C=N/n2c(C)nc3ccccc32)c1OC | -30.5%[10 µM] | 9.1% | -0.6 | -4.8% | 12.6µM* | 0.2%
CC(C)(Oc1ccc(-c2cccc3ccccc23)cc1)C(=O)O | 18.4%[10 µM] | / | / | / | / | /
C/C(Cn1nnc([N+](=O)[O-])n1)=N\NC(=O)c1ccccc1O | 19.5%[10 µM] | -6.1% | -34.5* | -14.4% | -1.6%[9.22 µM] | -4.0%
O=C(Nc1ccc(F)cc1)Nc1ccc(N2CCCC2)c(S(=O)(=O)Nc2ccccc2Cl)c1 | -31.3%[10 µM] | -9.9% | -1.1 | 22.4µM* | ? | -1.4%
CCc1ccccc1NC(=O)CCS(=O)(=O)c1cccc2nonc12 | / | 1.1% | / | / | / | -1.9%
COc1cc2c(cc1OC)[C@@H]1O[C@](c3ccsc3)(C2)Oc2cc(C)n(-c3ccccc3)c(=O)c21 | / | / | 0.4 | / | / | /
Cc1cc(N2CCCC2)c(C)cc1C=O | 6.5% | -5.4% | 1.6 | 1.3% | 9.6% | -1.2%
CCC[C@H](NC(=O)[C@H](CC(C)C)N(C)C(=O)CNC(=O)[C@@H](NC(=O)[C@H](Cc1ccccc1)NC(=O)[C@H](CCCCN)NC(=O)[C@@H](N)CC(=O)O)C(C)C)C(N)=O | / | -1.1% | 1.0 | / | / | -1.1%
COC(=O)CCSCCC(=O)OC | / | -1.6%[201 µM] | / | / | / | 3.1%[201 µM]
CC(=O)N1CCN(c2ccc(NC(=O)c3ccc(N4CCCC4)c([N+](=O)[O-])c3)cc2Cl)CC1 | -6.9%[10 µM] | -10.2% | -0.9 | 11.1% | -5.0% | -0.6%
C/C(Cn1nnc([N+](=O)[O-])n1)=N\NC(=O)c1ccc(Cl)c(Cl)c1 | -3.4% | -2.1% | -43.4* | 1.5% | ? | -1.8%
COc1ccc(NC(=O)[C@@H]2[C@@H]3C(=O)N(C4CCCCC4)C(=O)[C@@H]3C3c4ccccc4C=CN32)cc1 (some centres undefined) | -13.3% | -1.2% | -30.6* | 11.4% | -16.2% | -5.3%
Cc1cc(-c2csc(NC(=O)c3ccc(S(=O)(=O)N(C)C)cc3)n2)c(C)n1-c1ccccc1 | 11.9%[10 µM] | 4.5% | 1.3 | 28.2µM* | 5.8% | -6.0%
O=C(O)COc1cccc2nsnc12 | -14.0% | -13.7% | 1.1 | 20µM* | 11.4% | -1.2%
COCCCNC(=O)C1CCN(c2nn3cc(-c4ccc(F)cc4)nc3s2)CC1 | / | 1.7% | / | / | / | 9.7%
CC(=O)c1ccc(Oc2ncnc3sccc23)cc1 | -1.2% | -0.2% | 0.9 | -15.9% | -9.6% | 2.3%
O=[N+]([O-])c1ccc(/C=N/n2cnc3ccccc32)s1 | / | 6.1% | 1.8 | -0.1% | 15.8µM* | -2.0%
Cc1cc(C)nc(-n2ncc3c2CCCC3=O)n1 | 25.1µM* | 1.3% | 0.1 | -9.0% | ? | 1.9%
Cn1c(SCCOc2ccccc2Cl)nnc1-c1ccncc1 | -0.8% | -15.8% | -5.0 | 0.1% | 0.794µM* | 1.8%

Source: PubChem (National Center for Advancing Translational Sciences (NCATS))
